Pf growth 48h: P. falciparum growth inhibition at 48 hours (one generation). P. falciparum luciferase growth in erythrocytes, 48 h. Potency, µM (series often up to 28.7 µM), inactives show top-dose activity change, negative = inhibition, usual class: inhibitors. 5.9% of 310,000 active. AID 504832; note: potency is the fitted concentration of half-maximal effect; % is set by controls: 0 for no effect and ±100 for the full control effect
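Firefly luciferase activity from engineered P. falciparum reports growth; inhibitors lower the luminescent signal. Cultures contained 2% hematocrit erythrocytes at 0.1% final parasitemia.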
AMA1 RON2 block: inhibitors of Plasmodium falciparum AMA1-RON2 interaction; AlphaScreen AMA1-biotinylated RON2 peptide binding; AID 720542; 0.2% of 360,000 active; Potency, µM (top dose mostly 58.2 µM), for the others: at the top dose activity change, negative = inhibition, actives largely listed as inhibitors;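 note: potency is the fitted concentration of half-maximal effect; 0% = vehicle wells and -100% = peptide control; nearly all actives have a fitted effect of over 45% in size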
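AMA1 (3D7) with his tag at 25 nM final met compounds first, then biotinylated RON2 peptide at 25 nM; detection used donor plus acceptor beads, 10 µg/mL apiece, read by AlphaScreen after 30 min at room temperature.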
SARS PLP yeast: SARS-CoV PLP inhibition in yeast; 0.19% of 330,000 active; Potency, µM (top dose mostly 32.9 µM), inactives show at the highest dose activity, positive = growth rescue, hits mostly activators; S. cerevisiae expressing SARS-CoV PLpro, growth rescue; calls by dose curve; note: potency is the fitted concentration of half-maximal effect; 0% is about no effect; nearly all actives have a fitted effect of over 55% in size
Pf growth 96h: P. falciparum growth inhibition at 96 hours. P. falciparum luciferase reporter growth, 96 h. Potency, µM (top dose mostly 28.7 µM), for inactives: at the highest dose activity change, negative = inhibition, most hits filed as inhibitors. 6.9% of 320,000 active. AID 504834; note: potency is the fitted concentration of half-maximal effect; % is set by controls: 0 for no effect and ±100 for the full control effect
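Delayed-death screen, second-generation endpoint: infected erythrocytes, 2% hematocrit, 0.05% parasitemia final; 96 hours at 37 C, 5% CO2; luciferase detection reagent; luminescence decrease equals reduced growth.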
Shiga toxin inh: blocks Shiga toxin action in Vero cells. Vero cells, Shiga toxin protein synthesis inhibition reporter. inhibition, % at 38.7 µM. 9.2% of 290,000 active. AID 2315; in the data active = inhibition mostly above about 28%, no sharp cut-off; inactive = mostly below about 43%; note: 0% is about no effect
CHX counter: affects cycloheximide protein synthesis inhibition readout, counter-screen; cell reporter, cycloheximide protein synthesis inhibition counterscreen; max response, %; 12% of 300,000 active; in the data active = max response mostly above about 13%, no sharp cut-off; inactive = mostly below about 14%; note: read at 38.3 µM for the half of the compounds with a filed dose; 0% is about no effect
Active calls of the source: *; i = inactive; ? = inconclusive; . = not tested or not shown; [ ] = another dose, or the depositor's remark. An excerpt weighted towards active compounds, which were near 19% of everything screened. Unless noted, calls come from the whole dose curve; as a rule, active = well fitted curve in the direction sought with a large enough effect; inconclusive = small, poorly fitted or top-dose-only effect, or another doubt; inactive = no such curve, though single readings can be large; an effect the other way counts as inactive or inconclusive.

SMILES	Pf growth 48h	AMA1 RON2 block	SARS PLP yeast	Pf growth 96h	Shiga toxin inh	CHX counter
CCOC(=O)C1CCCN(C(=O)c2ccc(S(=O)(=O)N3CCCC3)cc2)C1 (centres undefined)	-7.0%	19.2%	-5.1%	-3.5%	.	.
Cc1nc(N2CCN(Cc3ccc4c(c3)OCO4)CC2)c2cc(-c3ccccc3)sc2n1	11.7µM*	?	-5.4%	?	-1.6	29.3
C=CCNC(=O)Cn1nnc(-c2ccc(-c3ccc(OC)cc3)cc2)n1	100.3%	9.6%	5.9%	10.4%	51.0*	22.7*
CCOC(=O)CSc1nc2c(c(=O)[nH]c(=O)n2C)n1CCc1ccccc1	5.6%	1.9%	6.8%	?	-22.0	-7.3
NC(=S)N/N=C/c1ccc(C(F)(F)F)cc1	1.2%	66.4%	?	37.4%	9.5	6.7
COc1ccc(C#Cc2ccc3c(c2)c(=O)c2ccccc2n3C)cc1	0.0%	16.7%	.	?	3.6	1.2
Cc1nc2cc(-c3ccc(F)cc3)[nH]n2c(=O)c1C	6.4%	5.0%	-0.1%	?	83.7*	31.7*
Cc1sc2nc(CN3CCCC3)nc(N3CCN(S(=O)(=O)c4cccc(F)c4)CC3)c2c1C	8.28µM*	22.6%	5.7%	9.28µM*	.	.
O=c1ccccn1CCOc1ccccc1Cl	27.4%	-5.1%[11.6 µM]	4.4%	0.9%	44.7*	19.1*
CN1CCN(C(=O)C2=C[C@@H](C3CC3)C[C@@H](OCc3ccc(CO)cc3)O2)CC1	7.5%	10.0%	0.9%	13.6%	-8.1	3.2
Cc1cccc(N2CCN(C(=S)c3ccc4c(c3)OCO4)CC2)c1	.	-17.6%	.	.	.	.
COc1ccc(OC)c(N(CC(=O)NCCSCc2ccc(C)cc2)S(C)(=O)=O)c1	-8.8%	-8.0%	0.6%	-21.7%	.	-1.5
Cc1onc(C(=O)NCCc2ccccc2)c1[N+](=O)[O-]	13.8%[0.00184 µM]	14.7%	-1.1%	22.3%	48.1	13.5
CC1=C(C)CC(C(=O)NNC(=O)c2cccc(Cl)c2)C(C(=O)O)C1 (centres undefined)	11.1%	-4.3%[2.32 µM]	-6.2%	3.0%	50.4*	37.2*
Cn1cc(-c2csc(C(O)c3ccc(F)c(F)c3)n2)cn1 (centres undefined)	.	0.0%	.	.	.	.
COc1cc(/C=N/NC(=O)C(N)=O)ccc1OC(=O)c1cccs1	60.8%	17.9%	-0.2%	28.1%	-8.0	-1.8
O=C(CSCc1ccc(F)cc1)NC1CCCC1	28.8%	-3.1%	-0.1%	?	37.3*	25.6*
O=C(CN1C(=O)N/C(=C\c2ccccc2OCc2ccc(C(=O)O)cc2)C1=O)Nc1ccc(F)cc1	8.3%	3.2%	1.7%	5.22µM*	-6.1	-0.5
CC1=C(C(=O)Nc2ccc(C)cc2)C(c2cccs2)NC(=S)N1 (centres undefined)	-3.4%	5.3%	23.9%	51.9%	21.8	19.3*
CCN(Cc1ccccc1)S(=O)(=O)c1ccc(C(=O)Nc2nnc(C)o2)cc1	9.28µM*	45.0%	13.1%	?	-1.9	-1.5
COCc1ccc(CN2CCc3c([nH]c4ccccc34)C2CC(C)C)o1 (centres undefined)	?	-0.2%	0.1%	6.57µM*	7.9	1.1
CCCCNC(=O)N1CCCC(C(=O)c2cc(C)c(OC)c(C)c2)C1 (centres undefined)	32.0%	-1.9%	9.2%	30.3%	-0.9	0.8
Brc1ccc2nc(-c3c[nH]c4ccccc34)cn2c1	344.0%	-11.8%	-6.3%	-23.7%	64.1*	30.6*
Cc1cccc(CSc2ccc(-c3ccco3)nn2)c1	104.0%	2.4%	-33.9%	-13.9%	19.5	16.6*
CN(C)S(=O)(=O)c1ccc(C(=O)OCC(=O)NCc2ccccc2)cc1	13.1%	10.0%	-1.5%	15.5%	-6.2	-1.8
SMILES	Pf growth 48h	AMA1 RON2 block	SARS PLP yeast	Pf growth 96h	Shiga toxin inh	CHX counter
Cc1ccc2c(c1)N(Cc1ccc([N+](=O)[O-])cc1)C=NS2(=O)=O	2.3%	-5.0%	-1.8%	4.6%	1.3	1.6
NNC(=O)c1cc(S(=O)(=O)N2CCOCC2)c[nH]1	-27.2%	98.8%	-0.2%	-20.3%	.	.
O=C(NCc1cccc(F)c1)c1ccc2nc(N3CCOCC3)sc2c1	-17.9%	-3.2%	6.3%	-11.3%	16.0	9.9
CN(c1ccc(OCC(=O)OCC(=O)NCc2ccco2)cc1)S(=O)(=O)c1ccc2ccccc2c1	11.1%	-4.1%	2.1%	-14.6%	11.4	-3.5
Cc1ccc(N(C)C(=O)c2ccc(CNc3c(N4CCC(C)CC4)c(=O)c3=O)cc2)cc1	9.28µM*	-1.6%	-1.7%	?	-2.2	0.3
COCCN(C(=O)COC(=O)c1c(NC(C)=O)sc(C)c1C)c1c(N)n(Cc2ccccc2)c(=O)[nH]c1=O	?	5.3%	-3.9%	10.4µM*	.	.
CCN1CC2=C(OC(N)=C(C#N)C2c2cccs2)/C(=C/c2cccs2)C1 (centres undefined)	11.7µM*	-16.4%	-0.3%	54.0%	-15.5	-0.8
CCOC(=O)C1(Cc2cccc(OC)c2)CCN(C2CCOCC2)CC1	23.0%	-3.9%	-5.7%	?	82.4*	33.2*
COc1ccc(CNCc2cc(Cl)ccc2O)cc1	9.28µM*	8.1%	1.9%	13.1µM*	.	.
CC(=O)N1CCOc2ccc(S(=O)(=O)N3CCC(C(=O)NCc4ccc(Cl)cc4)CC3)cc21	.	3.7%	.	.	.	.
CC(C)(C)c1ccc(NC(=O)CSc2n[nH]c(=O)n2C2CC2)cc1	.	-6.1%	-0.8%	.	.	.
CC(C)CC(NC(=O)c1cccs1)c1nnc(SCc2ccc(Cl)c(Cl)c2)n1C (centres undefined)	11.7µM*	-4.5%	-18.7%	?	-11.8	-2.7
COc1ccc(CC(=O)OCC(=O)NCc2ccc3c(c2)OCO3)cc1OC	.	7.0%	5.3%	.	.	.
COc1ccc(-n2c(SCC(=O)NC3CCCCC3)nc3ccsc3c2=O)cc1	3.0%	19.5%	3.5%	5.5%	51.9	-3.9
CC(=O)N/N=C\c1cccc(OC/C=C/c2ccccc2)c1	194.0%	-4.9%	-0.4%	-12.9%	158.6*	58.6*
Cc1ccc(NC(=O)N2CCN(Cc3ccc4c(c3)OCO4)CC2)cc1	.	27.9%	14.4%	13.1µM*	-9.6	7.3
COc1ccc(Oc2c(C(F)(F)F)oc3cc(OCC(=O)O)ccc3c2=O)cc1	15.1%	-5.2%	-2.1%	9.28µM*	-3.3	0.9
CS(=O)(=O)Nc1ccc(-c2cn3c(n2)SCC3)cc1	44.0%	-1.2%	1.1%	35.2%	33.0	15.1
CN(C)c1cccc(C(=O)Nc2ccc(N3CCOCC3)cc2)c1	34.8%	-15.3%	-1.4%	.	76.7	23.2*
Cc1cccc(NC(=O)CS(=O)CC(=O)Nc2cnc3ccccc3c2)c1C (centres undefined)	11.6%	53.2%	-6.2%	?	-18.2	6.2
Cc1cccc(/C=C(\C(=O)O)c2ccc(S(=O)(=O)N3CCCC3)s2)c1	.	-28.5%	-6.7%	.	.	.
